Compounds without any hit were thinned out: in the full panel of roughly 79,000, 15% have a hit. Values without a mark were called inactive. The source made the active and inactive calls. No stated cut-off is given here; in the data, active means growth inhibition above about 70%; inactive means the rest.
Columns and labels:
[1] = NCI Yeast Anticancer Drug Screen. Data for the rad50 strain (AID 155);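 further: 0% = growth of vehicle-only cultures of the same strain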; conditions: S. cerevisiae rad50 strain growth inhibition; at 50.0 µM; hits give high values
Method in brief: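 Readout: growth inhibition relative to vehicle-treated cultures. Compound exposure was carried out in a genetically defined yeast strain deficient in DNA damage repair.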

[2] = NCI Yeast Anticancer Drug Screen. Data for the mec2-1 strain (AID 157); conditions: S. cerevisiae mec2-1 strain, at 50.0 µM, hits give high values
Method in brief: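 Readout is yeast growth inhibition, normalised to vehicle-treated controls, in the mec2-1 strain exposed to compound.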

[3] = NCI Yeast Anticancer Drug Screen. Data for the sgs1 mgt1 strain (AID 161);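 further: 0% = growth of cultures given vehicle only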; conditions: S. cerevisiae sgs1 mgt1 strain, at 50.0 µM, hits give high values
Method in brief: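 Compounds are added to genetically altered yeast, and growth is compared with cultures given vehicle alone to give percent inhibition.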

[4] = NCI Yeast Anticancer Drug Screen. Data for the cln2 rad14 strain (AID 165);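 further: 0% = growth equal to vehicle treated cultures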; conditions: S. cerevisiae cln2 rad14 strain, at 50.0 µM, hits give high values
Method in brief: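 Relative to vehicle controls, growth inhibition of compound-treated cln2 rad14 yeast was recorded.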

[5] = NCI Yeast Anticancer Drug Screen. Data for the bub3 strain (AID 167); conditions: S. cerevisiae bub3 mutant strain, at 50.0 µM, hits give high values
Method in brief: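 Readout: yeast growth inhibition, expressed relative to vehicle-only wells. The test organism is a mutant strain from a panel with lesions in DNA repair or checkpoint genes.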

[6] = NCI Yeast Anticancer Drug Screen. Data for the mlh1 rad18 strain (AID 175); conditions: S. cerevisiae mlh1 rad18 strain growth inhibition; at 50.0 µM; hits give high values
Method in brief: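 Test agents were incubated with a yeast strain of defined genotype (DNA damage repair defect). Inhibition of growth was derived by comparison with vehicle-exposed cultures.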

Compound | growth inhibition [1] | growth inhibition [2] [%] | growth inhibition [3] [%] | growth inhibition [4] [%] | growth inhibition [5] [%] | growth inhibition [6] [%]
CSc1cc2c(cc1[N+](=O)[O-])C(=O)c1cc(F)ccc1-2 | 8.7% | 18.1 | 4.45 | -5.5 | 3.15 | 5
O=C(Nn1cnc2ccccc2c1=O)c1ccc(NC(=S)Nc2ccccc2)cc1 | 63.5% | -16.4 | 52.7 | -27.8 | -1.45 | 7.5
C=CCCCCCCCCC(=O)OCC(C)C | 11.3% | 22.4 | 15.9 | -27.2 | -24.1 | 17.4
CCCCCCCCCCCCCC(=O)CCCC | -9.7% | -8.4 | 2.2 | -22.5 | -2.45 | -18
O=C(CC(C(=O)c1ccc(F)cc1)c1ccsc1)c1cccs1 (stereo not drawn) | 13.8% | 2.3 | 26.8 | 16.5 | 8.5 | 3
CC(=O)OC/C(C)=N\NS(=O)(=O)c1cc(Cl)c(Cl)cc1Cl | 15.1% | 16.4 | 15.8 | 13.8 | 6.8 | 13.5
CCc1cccc(CC)c1NC(=S)NN | 17.4% | 15.3 | 41.9 | -6 | 24.2 | 5.55
CCCCCCC(C)Oc1ccccc1Cl (stereo not drawn) | 5.35% | -11.5 | 7.9 | -23.9 | 6.4 | -20.6
CC12CC3(Nc4ccccc4C3(C)O)OC1(C)c1ccccc1N2 (stereo not drawn) | 1.1% | 9.35 | 10.3 | 1.25 | -6.1 | 17.5
O=C1C(N=Nc2ccc(Br)cc2)Sc2nc3ccccc3n21 (stereo not drawn) | 8.2% | -12.4 | 6.45 | -27.4 | 17.1 | 10.3
Cn1nc(-c2ccccc2)c2c(/C=C/c3ccc(F)cc3)onc2c1=O | -14.4% | -17.9 | 8.55 | 8.35 | 0.05 | -15.3
COc1ccc(N=Nc2c(C)c(C#N)c(=S)n(C3OC(COC(C)=O)C(OC(C)=O)C(OC(C)=O)C3OC(C)=O)c2-c2ccccc2)cc1 (stereo not drawn) | -8.55% | -8.9 | -20.6 | 9.05 | 8 | -5.1
COc1ccc(C2c3cc4c(cc3OC(NNS(=O)(=O)c3ccc(C)cc3)C2C)OCO4)cc1 (stereo not drawn) | -22.4% | 12.9 | 9.55 | 4.4 | -5.1 | 34.2
CN(C)NC(=O)/C=C\C(=O)O | -12.6% | -17.4 | -9.8 | -6.9 | -7.45 | -3.2
O=C1C2CCOC2N=C2CCCN12 (stereo not drawn) | -1.85% | 5.55 | -3.55 | 1.65 | -5.3 | -11.1
CCCCOC(=O)/C=C/C(=O)N1CCN(C(=O)/C=C/C(=O)OCCCC)C(C)C1 (stereo not drawn) | 33.7% | 24.7 | 20.8 | -11.1 | 24.9 | 34.6
Cc1nc2ccccc2s1 | 25.1% | 48.2 | 7.9 | 29 | -1.35 | 4.05
Cc1ccccc1I | -15.2% | -32.3 | -3.2 | 9 | 0.5 | 9.2
CC(Cc1ccccc1)Nc1ccccc1 (stereo not drawn) | 17.8% | 3.5 | 31.4 | -10.3 | -12.5 | 62.4

Compound | growth inhibition [1] | growth inhibition [2] [%] | growth inhibition [3] [%] | growth inhibition [4] [%] | growth inhibition [5] [%] | growth inhibition [6] [%]
C=CCOC(=O)NCC(=O)NC(C)C(N)=O (stereo not drawn) | -22.7% | -14.2 | -19.1 | 2.55 | -5.5 | 4.25
COc1ccc(C(Br)C(Br)C(=O)C(C)(C)C)cc1 (stereo not drawn) | -2.95% | 8.75 | 6.2 | -21.6 | 31.6 | 30.4
O=S(=O)(OI(O)CC(F)(F)F)C(F)(F)F | 30.5% | 48.1 | -0.65 | 5.9 | 14.5 | 39.5
CS(=O)(=O)CC(=O)c1ccc(Br)cc1 | -3.1% | -4.05 | 14.1 | -12.8 | -5.45 | 10.3
COc1c(C(=O)/C(=N/Nc2cccc(Cl)c2)C(C)=O)c(O)c(OC)c2occc12 | -5.15% | -8 | -6.6 | -8.5 | 8.2 | 7.65
CCOC(=O)C(=N\Nc1ccccc1Br)/C(C)=N\NC(N)=S | 50% | 19.6 | 56.9 | 14.7 | 9.3 | 33
O=C1/C(=C/C=C/c2ccccc2)CCC1CNc1ccc(Br)cc1 (stereo not drawn) | -20.2% | -11.7 | -17.8 | 16.9 | -15.4 | 9.5
O=C1c2cc(Br)ccc2-c2ccc(Br)c3cccc1c23 | -10.6% | -20.8 | -6.1 | 10.3 | -1.05 | -20.3
Cn1ccc(=O)n(C)c1=O | -8.15% | -10.8 | 2 | 5.15 | 5.05 | 2.25
c1ccc(-c2oc3ccc4ccccc4c3c2-c2ccc(OCCN3CCCC3)cc2)cc1 | 75.8% (active) | 58.4 | 66.8 | 61.2 | 51.4 | 61.5
O=[N+]([O-])c1cccc(/C=[N+](\[O-])c2ccccc2)c1 | -3.45% | 8.2 | 13 | -38.6 | -16.9 | 0.6
NS(=O)(=O)c1ccc(N=C2C(=O)Nc3ccccc32)cc1 | 1.05% | -6.1 | -14.6 | 17.6 | -23.8 | 4.95
COC(=O)C1CCC2C3CCCCC3CCC2C1(C)C(=O)OC (stereo not drawn) | -7.6% | 2 | -4.55 | -28.4 | 5.7 | 2.05
CC1(C)Oc2ccc3ccccc3c2C(c2ccc(O)cc2)=C1c1ccccc1 | -51.5% | -11 | 5.2 | 7.75 | -3.1 | -20.6
Cc1cn(C2CC(O)C(CO)O2)c(=O)nc1N1CCCCCCC1 (stereo not drawn) | -6.85% | -4.8 | -11.3 | -12.3 | 4.85 | 0.3
CC(C)CCCC(C)C1CCC2C3CCC4=CC(=O)C=CC4(C)C3CCC12C (stereo not drawn) | 45.1% | 35.2 | 47.6 | 19.1 | 0.85 | 41
Cc1csc2nc(-c3ccncc3)cn12 | 10.7% | 10.1 | -14 | 1.4 | 37.1 | 23.1
CN(C)C(=O)Nc1ccc(F)cc1 | -5.75% | -25.6 | 13.6 | -20.6 | -24.9 | -16.6
CCSC(C(OC(C)=O)C(OC(C)=O)C(COC(C)=O)OC(C)=O)n1cnc2c(=S)nc[nH]c21 (stereo not drawn) | 6.75% | -0.45 | 9.35 | 18.8 | -1.55 | 1.7

— PubChem BioAssay (NCI)
